# Data taken from PubChem BioAssay (Tox21).
# Values joined by “and” are separate entries in the source; they are usually repeats but may differ in a detail not shown here. Identical values can stand only once. Records with an inconclusive call do not appear. Where a call stands in place of a potency, no number is given. The source holds several records for some structures; these can differ, active in one and inactive in another. Active and inactive are the calls of the source. Calls follow the shape of the dose curve; as a rule, active = well fitted activation curve with a large enough effect in the repeat runs; inconclusive = weak or mixed curves; inactive = flat fitted curve, though single readings scatter.
# Assay: A CellTox Green Cytotoxicity Assay to monitor cytotoxicity in HepG2 cells - 16 hour (AID 1224876); also: nearly all actives have a fitted effect of over 45% in size
# Conditions: CellTox Green fluorescence; series mostly up to 76.8 µM
# From the text: National Center for Advancing Translational Sciences [NCATS]
# NIH Chemical Genomics Center [NCGC]
# U.S. Environmental Protection Agency [EPA]
# National Institutes of Environmental Health Sciences [NIEHS]
# National Toxicology Program [NTP]
# Cell-based models are critical for drug discovery. Determining the natural cytotoxic effects resulting from test compounds is an essential research activity. A CellTox Green Cytotoxicity Assay to monitor cytotoxicity in real time of continues cell culture during 40 hours of the compound treatment was used to screen Tox21 10K library compounds in HepG2 cells. CellTox Green Cytotoxicity Assay is a nonlytic, homogeneous, biofluorescent method to measure cytotoxicity in cell culture after experimental manipulation. The assay system uses a proprietary asymmetric cyanine dye that is excluded from viable cells but preferentially stains the dead cell's DNA. […] Viable cells produce no appreciable increases in fluorescence. Therefore, the fluorescence signal produced by the binding interaction with dead cell DNA is proportional to cytotoxicity.
# The mixture of HepG2 cell suspension and reagents were dispensed at 600cells/6 ul/well in 1536-well tissue culture treated black solid bottom plates using a Multidrop dispenser. After the assay plates were incubated at a 37 C/5% CO2 incubator for 5 hours, 23 nL of compounds dissolved in DMSO, positive and negative controls was transferred to the assay plate by a pintool work station. The plates were incubated at 37 C for 40 hours. The fluorescence intensity were measured at 0h, 8h, 16h, 24h, 32h and 40h time points using ViewLux plate reader during compound treatment.
# Potency is read from the fitted curve at half-maximal effect.
row,Compound,Potency
1,CC[n+]1ccccc1,inactive
2,Nc1ccc(-c2ccc(N)c(Cl)c2)cc1Cl,inactive and 43.6 µM (active)
3,CCCCCCCCCCCC(=O)O,inactive
4,CCCCCCn1cc[n+](C)c1,inactive
5,CCCC[N+]1(C)CCCCC1,inactive
6,O=C(O)C(Cl)Cl,inactive
7,COP(=O)(OC)OC=C(Cl)Cl,inactive
8,C=CCOC(Cn1ccnc1)c1ccc(Cl)cc1Cl (stereo not given),inactive
9,O=C(O)COc1ccc(Cl)cc1Cl,inactive
10,CCCC[n+]1ccc(C)cc1,inactive and 54.7 µM (active)
11,Cc1cc(Cl)ccc1OCC(=O)O,inactive
12,CCOP(=S)(OCC)Oc1ccc2c(C)c(Cl)c(=O)oc2c1,inactive
13,Nc1ccc(Cl)cc1,inactive
14,O=[N+]([O-])c1ccccc1O,inactive
15,CCCCCCCCCCCCCCCCn1cc[n+](C)c1,inactive and 49.4 µM (active) and 39 µM (active)
16,CC[N+](CC)(CC)CC,inactive
17,Cc1cc(Cl)ccc1N,inactive and 38.9 µM (active)
18,C[N+](C)(C)Cc1ccccc1,inactive
19,COc1ccccc1N,inactive
20,CCCC[n+]1ccccc1,inactive

row,Compound,Potency
1,COc1ccc(N)cc1,inactive and 195 nM (active)
2,C[C@]12CCC(=O)C=C1CC[C@@H]1[C@@H]2CC[C@]2(C)C(=O)CC[C@@H]12,inactive
3,CCC(=O)C(CC(C)N(C)C)(c1ccccc1)c1ccccc1 (stereo not given),inactive
4,CCCC[n+]1cccc(C)c1,inactive
5,O=C(O)CCl,inactive
6,OCCOc1ccccc1,inactive
7,COCC(=O)N(c1c(C)cccc1C)C(C)C(=O)OC (stereo not given),inactive
8,CN(C)[C@@H]1C(=O)C(C(N)=O)=C(O)[C@@]2(O)C(=O)C3=C(O)c4c(O)cccc4[C@@](C)(O)[C@H]3[C@H](O)[C@@H]12,inactive
9,Cc1cc(-c2ccc(N)c(C)c2)ccc1N,inactive
10,CCCCn1cc[n+](C)c1,inactive
11,CCCCCCCCn1cc[n+](C)c1,inactive
12,CCNc1nc(Cl)nc(NCC)n1,inactive
13,Nc1ccc(-c2ccc(N)cc2)cc1,inactive
14,O=c1[nH]c(=O)n(Cl)c(=O)n1Cl,inactive
15,O=P1(N(CCCl)CCCl)NCCCO1 (stereo not given),inactive
16,Nc1ccccc1,inactive
17,CCCC[n+]1ccccc1C,inactive
18,O=S(=O)(O)O,inactive
19,CCCCCCCCCCn1cc[n+](C)c1,inactive
20,CC(=O)[O][Hg][c]1ccccc1,1.72 µM (active) and 2.45 µM (active) and 1.51 µM (active)
